In PubChem BioAssay (Tox21):
Where “and” joins values, the source holds several entries; their conditions need not be identical. Equal values may be shown once. Results filed as inconclusive are left out. Values without a mark were called inactive. Calls of active or inactive are those of the source. Calls follow the shape of the dose curve; as a rule, active = well fitted inhibition curve with a large enough effect in the repeat runs; inconclusive = weak or mixed curves; inactive = no such curve, though single readings can be large or run the other way.

molecular target: Cytochrome P450 2D6 (Homo sapiens) (UniProt P10635); assay: Cytochrome P450 Family 2 Subfamily D Member 6 (CYP2D6) small molecule antagonists: luciferase reporter qHTS assay (AID 1671196); details: P450-Glo CYP2D6 enzyme assay, luciferin luminescence, 1 h; series mostly up to 115 µM; activity change, negative = inhibition: at the top concentration; also: nearly all actives have a fitted effect of over 50% in size
Method in brief: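 Cell-free P450-Glo system: CYP2D6 with proluciferin substrate was pre-incubated with compound for 10 min, then reacted with NADPH regeneration for 1 h at room temperature. Luciferin product was detected after 20 min, and data were reported as relative luminescence units.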
% is scaled to controls: 0 for no effect and ±100 for the full control effect; potency is read from the fitted curve at half-maximal effect.

Chain of Cytochrome P450 2D6 (Homo sapiens) (P10635 whole entry, looked up): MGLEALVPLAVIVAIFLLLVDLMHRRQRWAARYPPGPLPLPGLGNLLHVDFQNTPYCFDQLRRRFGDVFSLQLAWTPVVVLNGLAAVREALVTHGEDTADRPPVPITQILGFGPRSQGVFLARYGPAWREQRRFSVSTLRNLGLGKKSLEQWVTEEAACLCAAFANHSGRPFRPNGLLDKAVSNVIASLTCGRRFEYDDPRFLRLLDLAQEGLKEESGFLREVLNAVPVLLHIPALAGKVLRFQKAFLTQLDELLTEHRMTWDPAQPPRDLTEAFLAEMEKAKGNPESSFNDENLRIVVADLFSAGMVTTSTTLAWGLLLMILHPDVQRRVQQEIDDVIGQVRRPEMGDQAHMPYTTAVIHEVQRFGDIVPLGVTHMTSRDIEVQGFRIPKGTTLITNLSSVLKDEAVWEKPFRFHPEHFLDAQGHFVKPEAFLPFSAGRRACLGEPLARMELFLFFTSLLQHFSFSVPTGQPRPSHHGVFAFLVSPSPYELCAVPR

| Structure (SMILES) | activity change, negative = inhibition | Potency |
| --- | --- | --- |
| CC(C)(C)c1ccc(OP(=O)(Oc2ccccc2)Oc2ccccc2)cc1 | -21.5% |  |
| CC1=C2C[C@H]3[C@@H](CC=C4C[C@@H](O)CC[C@@]43C)[C@@H]2CC[C@]12O[C@@H]1C[C@H](C)CN[C@H]1[C@H]2C | -7.22% [at 53 µM] |  |
| Cc1ccc2cc3c(ccc4ccccc43)c3c2c1CC3 | -12.6% [at 53 µM] |  |
| O=S1OCC2C(CO1)C1(Cl)C(Cl)=C(Cl)C2(Cl)C1(Cl)Cl (stereo unspecified) |  | 4 µM (active) |
| CN1C2CCC(C)(C)C1CC(OC(=O)C(O)(c1cccs1)c1cccs1)C2 (stereo unspecified) |  | 15.5 µM (active) |
| COP(=O)(OC)Oc1ccc([N+](=O)[O-])cc1 |  | 25.2 µM (active) |
| CCN(CC)CCc1c[nH]c2ccccc12 |  | 5.26 µM (active) |
| C#CCC1=C(C)C(OC(=O)C2C(C=C(C)C)C2(C)C)CC1=O (stereo unspecified) |  | 39.7 µM (active) |
| CN1CCc2cc(Cl)c(O)cc2[C@H]2c3ccccc3CC[C@@H]21 |  | 0.0078 µM (active) |
| O=[N+]([O-])c1cccc2cccc([N+](=O)[O-])c12 | -27.1% |  |
| Oc1ccc([C@H]2CNCc3c2ccc(O)c3O)cc1O |  | 34.7 µM (active) |
| CCOP(=O)(Sc1ccccc1)Sc1ccccc1 |  | 56.4 µM (active) |
| FC(F)C(F)(F)OCC(Cn1cncn1)c1ccc(Cl)cc1Cl (stereo unspecified) |  | 11.2 µM (active) |
| COc1ccc2[nH]cc(CCN(C(C)C)C(C)C)c2c1 |  | 4.09 µM (active) |
| C[C@H]1[C@H](c2ccc(Cl)cc2)SC(=O)N1C(=O)NC1CCCCC1 | -19% |  |
| CCOP(=O)(OCC)Oc1nc(Cl)c(Cl)cc1Cl |  | 5.61 µM (active) |
| c1ccc(Nc2ccc(Nc3ccccc3)cc2)cc1 |  | 39.8 µM (active) |
| Clc1ccc(C(c2ccc(Cl)cc2)C(Cl)Cl)cc1 |  | 64.3 µM (active) |
| CCN(CC)Cc1nccn1-c1ccc([N+](=O)[O-])cc1C(=O)c1ccccc1Cl |  | 3.09 µM (active) |
| C=Cc1cccc(CCl)c1 | -21.7% [at 300 µM] |  |
| S=C=NCCc1ccccc1 |  | 11.3 µM (active) |
| N#Cc1c[nH]cc1-c1cccc2c1OC(F)(F)O2 | -24.8% |  |
| c1ccc(N=NNc2ccccc2)cc1 |  | 65.4 µM (active) and 63.3 µM (active) |
| CN1CCc2cc3c(cc2C1O)OCO3 (stereo unspecified) |  | 2.01 µM (active) |
| O=C1C(Cl)=C(Cl)C(=O)C(Cl)=C1Cl |  | 31.6 µM (active) and 25.2 µM (active) |
| ClC1=C(Cl)[C@]2(Cl)[C@@H]3[C@H]4C[C@H]([C@@H]5O[C@H]45)[C@@H]3[C@@]1(Cl)C2(Cl)Cl | -7.34% |  |
